Reference: PubChem BioAssay AID463173 (ICCB-Longwood Screening Facility, Harvard Medical School, 2010)
The whole screen tested about 52,000 compounds, of which about 1,700 (3.3%) were called active. Cut-off read from the data, not from the text of the source: active = survival mostly below about 52% (no sharp cut-off); inactive = mostly above about 56%. The full list was thinned out, with actives kept by preference.

The compounds below were run on Wild type (assay: S. aureus survival, RN4220 and DeltatarO strains – OD600, teichoic acid synthesis inhibitors, primary screen (AID 463173)). Conditions: S. aureus RN4220 wild type/DeltatarO growth, OD600, 18 h, hits give low values, screened at 18.75 µg/mL (by protocol).
In the case of `CC(=O)Nc1ccc(NC(=O)CCS(=O)(=O)c2ccc3c(c2)CC(=O)N3C)cc1`, the survival was 66% (inactive). In the case of `Cc1ccc(-n2ncc(C(=O)NCc3cccs3)c2C2CCN(C(=O)OC(C)(C)C)CC2)cc1C`, the survival was 90% (inactive). In the case of `CCCCS(=O)(=O)c1oc(-c2ccc(F)cc2)nc1S(=O)(=O)c1ccccc1`, the survival was 7% (active). With `CCc1ccc(NC(=O)C(=O)NCC(c2cccnc2)N2CCN(C)CC2)cc1` (stereo not drawn) the survival was 111% (inactive). In the case of `COC(=O)c1ccc(NC(=O)c2cc(S(=O)(=O)N3CCOCC3)cn2C)cc1`, the survival was 84% (inactive). For `O=C(CC1(O)C(=O)N(CCc2ccccc2)c2ccc(Br)cc21)c1ccc(F)cc1` (stereo not drawn), the survival was 4% (active). With `Cn1c(=O)sc2cc(NS(=O)(=O)c3ccc(C(C)(C)C)cc3)ccc21` the survival was 73% (inactive). For `Cc1cccc(N2CCN(C(=O)c3ccc4nc(N5CCC(C)CC5)sc4c3)CC2)c1C`, the survival was 1% (active). For `Cc1cc(C)cc(N(CC(=O)Nc2c(C)cc(C)cc2C)S(=O)(=O)c2c(C)nn(C)c2C)c1`, the survival was -6% (active). `COc1ccc(-c2nc(C)c(CCNC(=O)c3ccc(C(F)(F)F)cc3)s2)cc1OC` was tested, and the survival was -4% (active). With `O=C(CSc1n[nH]c(-c2ccccc2Cl)n1)NCc1ccc(F)cc1` the survival was -6% (active). In the case of `Cc1ccc(C2=NN(CC(=O)NCCCN(CC(C)C)CC(C)C)C(=O)CC2)cc1`, the survival was 84% (inactive). In the case of `CCOC(=O)n1c(SCC)nc2ccccc21`, the survival was 104% (inactive). For `Cc1cccc(N2C(=O)C(CC(=O)Nc3cccc(F)c3)N(CCc3ccncc3)C2=O)c1` (stereo not drawn), the survival was 84% (inactive). `CCOC(=O)c1ccc(NC(=O)CSc2ccc(-c3ccccn3)nn2)cc1` was tested, and the survival was 90% (inactive). With `Cc1c(CNC(C)CCc2ccccc2)c(C(=O)O)c(C)n1Cc1ccc(F)cc1` (stereo not drawn) the survival was 93% (inactive). `O=C(NCc1ccccc1Cl)C1CCN(S(=O)(=O)c2ccc3c(c2)CCCN3C(=O)C2CCC2)CC1` was tested, and the survival was 80% (inactive). With `Cc1ccc(-c2cc3ncc4c(n3n2)-c2cc(Cl)ccc2OC4)cc1` the survival was 97% (inactive). In the case of `Cn1ncc2c(N3CCN(c4ccccc4Cl)CC3)ncnc21`, the survival was 127% (inactive). In the case of `CCc1ccc(CNC(=O)c2cc3cc(S(=O)(=O)N4CCCCC4)ccc3n2C)cc1`, the survival was 47% (inactive). `Fc1ccc(CNc2cc(-c3ccccc3)nc3nncn23)cc1` was tested, and the survival was 29% (inactive). In the case of `CCCCN1C(=O)C(O)(CC(=O)c2ccc(CC)cc2)c2cc(Br)ccc21` (stereo not drawn), the survival was 2% (active). `COc1ccc(CCNc2nc(-c3ccc(F)cc3)cc(C(F)(F)F)n2)cc1OC` was tested, and the survival was 142% (inactive). In the case of `O=C(CSc1c2c(nc3ccc(Cl)cc13)CCCC2)N1CCN(c2ccc(Cl)cc2)CC1`, the survival was 53% (inactive). In the case of `CCN(c1ccccc1C)S(=O)(=O)c1nnc(NC(=O)c2ccc(OC)c(OC)c2)s1`, the survival was 42% (inactive). With `CCS(=O)(=O)Nc1ccc(-c2cn3c(C)csc3n2)cc1` the survival was 78% (inactive). `CCc1ccc(NC(=O)C2CCCN(S(=O)(=O)c3ccc(F)cc3)C2)cc1` (stereo not drawn) was tested, and the survival was 75% (inactive). In the case of `COC(=O)c1cc2oc(C)cc2n1Cc1cccc(Cl)c1`, the survival was -2% (active). `Cc1ccc(CNC(=O)C(C)n2nc(C)c3sc4ccccc4c3c2=O)cc1` (stereo not drawn) was tested, and the survival was 105% (inactive). With `Cc1ccc(C(=O)NC(C)C)cc1C` the survival was 110% (inactive). For `COc1ccc(OCC(=O)Nc2ccc(-c3nc4cc(C)c(C)cc4o3)cc2)cc1`, the survival was 77% (inactive). For `O=C(Nc1ccc(F)cc1F)c1cccc2c1C(=O)N(C1CCCCC1)C2`, the survival was 94% (inactive). For `Cc1nn(S(=O)(=O)c2ccc(F)cc2)c(C)c1S(=O)(=O)N1CCC(C)CC1`, the survival was -3% (active). For `O=C(CSc1nc2c([nH]c3ccccc32)c(=O)n1-c1ccccc1)NCc1ccc(F)cc1`, the survival was 87% (inactive). For `O=C(CN1C(=O)COc2ccc(S(=O)(=O)N3CCOCC3)cc21)N1CCN(c2ccccc2F)CC1`, the survival was 100% (inactive). With `CCc1nc(NCCCO)c2nnn(Cc3ccccc3F)c2n1` the survival was 106% (inactive). With `COc1cccc(NS(=O)(=O)c2ccc3c(c2)[C@H]2C=CC[C@H]2[C@@H](c2ccccc2Cl)N3)c1` the survival was 131% (inactive). `COc1cccc(-c2nc(CS(=O)(=O)CC(=O)N3CCN(c4ccccc4)CC3)c(C)o2)c1` was tested, and the survival was 94% (inactive). `CSc1cccc(-n2nnc(-c3nsc(NC(=O)c4cccs4)n3)c2C)c1` was tested, and the survival was 80% (inactive). For `O=C1C2=C(Nc3ccccc3SC2c2ccccc2C(F)(F)F)c2ccccc21` (stereo not drawn), the survival was 11% (active). For `CCOC(=O)c1ccccc1NC(=O)c1cc2ccc3cccnc3c2[nH]1`, the survival was 121% (inactive). In the case of `CC(=O)Nc1ccccc1-c1nc2cc(C#N)c(C#N)cc2[nH]c1=O`, the survival was 108% (inactive). `Cc1oc2ncn(CC(C)C)c(=O)c2c1C(=O)Nc1cccc(C(F)(F)F)c1` was tested, and the survival was -3% (active). In the case of `CCOC(=O)c1c(SCC(=O)Nc2nc3ccccc3s2)nc(=O)[nH]c1C`, the survival was 1% (active). In the case of `O=C(Nc1ccc(F)cc1)c1ccc(CN2CC(=O)N3CCCCC3C2=O)cc1` (stereo not drawn), the survival was -6% (active). In the case of `CCn1cc(C(=O)N2CCN(c3cc(Cl)ccc3C)CC2)c(=O)c2cc(S(=O)(=O)N3CCOCC3)ccc21`, the survival was 86% (inactive). With `CCOc1ccc(CN2C(=O)c3ccccc3Sc3ccc(C(=O)NC)cc32)cc1` the survival was 78% (inactive). `COCCCNC(=O)c1cc2cc(S(=O)(=O)N3CCCCC3)ccc2n1C` was tested, and the survival was 73% (inactive). In the case of `CCOc1ccc(NC(=O)C2CCN(S(=O)(=O)c3c(C)noc3/C=C/c3ccco3)CC2)cc1`, the survival was 73% (inactive). For `CCc1ccc(NC(=O)Cc2c(C(=O)O)c(C)cn2C)cc1`, the survival was 76% (inactive). For `CCOC(=O)c1cnc2c(CC)cccc2c1NCCO`, the survival was 116% (inactive). `Cc1ccc(S(=O)(=O)Nc2cccc(-c3ccc(N4CCCCC4)nn3)c2)s1` was tested, and the survival was 64% (inactive). `CSc1nnc2c(n1)OC(c1cccc(O)c1Cl)Nc1ccccc1-2` (stereo not drawn) was tested, and the survival was 71% (inactive). In the case of `Cc1cn(C)c(CC(=O)Nc2cccc(Cl)c2C)c1C(=O)O`, the survival was 124% (inactive). With `C=CCC1Cc2ccccc2C(CC=C)N1` (stereo not drawn) the survival was 100% (inactive). `CC1CCCN(Cc2c(O)ccc3c(=O)c(-c4ccc(Cl)cc4)c(C(F)(F)F)oc23)C1` (stereo not drawn) was tested, and the survival was 71% (inactive). For `CCCCn1c(SCC(=O)N2CCCCCC2)nnc1-c1ccoc1C`, the survival was 98% (inactive). For `COc1ccc(-c2onc(C)c2C)cc1S(=O)(=O)NCCc1ccccc1`, the survival was 57% (inactive). For `Cc1ccc(CNC(=O)CSc2c3c(nc4ccc(Cl)cc24)CCCC3)cc1`, the survival was 80% (inactive). With `CCc1c(C)nc2nncn2c1NCc1ccccc1` the survival was 86% (inactive). For `CCN(CC)S(=O)(=O)c1ccc(C(=O)NCCSc2c(-c3ccc(OC)cc3)[nH]c3ccccc23)cc1`, the survival was 124% (inactive). With `CS(=O)(=O)NCCc1csc2nc(-c3ccccc3)nn12` the survival was -4% (active). `COC(=O)CSc1n[nH]c(CNc2cccc(C)c2)n1` was tested, and the survival was 108% (inactive). `COc1ccc(NC(c2nnc(-c3ccccc3)o2)c2ccccc2F)cc1Cl` (stereo not drawn) was tested, and the survival was 65% (inactive). In the case of `Cc1cccc(-c2nc3c4ccccc4nc(NCc4ccccc4Cl)n3n2)c1`, the survival was 163% (inactive). For `CCCCC(=O)OC1=C(C(=O)c2ccccc2)N(CCC)S(=O)(=O)c2ccccc21`, the survival was 43% (inactive). `CCN(CC)c1ccc(NC(=O)c2cnc3c(-c4ccccc4)c(C)nn3c2C)c(C)c1` was tested, and the survival was 85% (inactive). In the case of `Cc1ccc(-n2ncc3c(N4CCC(Cc5ccccc5)CC4)ncnc32)cc1`, the survival was 70% (inactive). For `O=C(COCc1cc(-c2ccc(F)cc2)on1)Nc1cccc(Cl)c1Cl`, the survival was 64% (inactive). In the case of `CCc1ccc(OCC(=O)Nc2ccc(Cl)c(-c3nc4cc(C)cc(C)c4o3)c2)cc1`, the survival was 51% (inactive). In the case of `C=Cc1ccc(Cn2c(=O)cc(C)c3c(C)nn(-c4ccccc4)c32)cc1`, the survival was -1% (active). With `O=C(CSC1=Nc2ccccc2N=C(c2ccc(F)cc2)C1)Nc1ccc(Cl)cc1` the survival was 92% (inactive). For `COc1ccc(CC(=O)NCCc2csc(-c3cccc(C)c3)n2)cc1`, the survival was 74% (inactive). For `Cn1c(COc2ccccc2Br)nc2ccccc21`, the survival was 106% (inactive). `Nc1nc2n(n1)C(c1cccs1)CC(c1ccc(Cl)cc1Cl)N2` (stereo not drawn) was tested, and the survival was 106% (inactive). In the case of `CCn1cnc2cc(NCc3ccc(N(C)C)cc3)ccc21`, the survival was 94% (inactive). In the case of `O=C(CCn1c(=O)c2sccc2n(Cc2ccc(F)cc2Cl)c1=O)NCc1ccc2c(c1)OCO2`, the survival was 92% (inactive). For `COc1ccc(CC(=O)N2CC(=O)Nc3ccc(Br)cc3C2c2ccc(F)cc2)cc1` (stereo not drawn), the survival was 64% (inactive). In the case of `CCOC(=O)c1c(NC(C)=O)c2c3c(sc2n1Cc1nc(-c2ccc(Cl)cc2)oc1C)CCCC3`, the survival was 81% (inactive). For `CCOc1cccc(CC(=O)N2CCc3c([nH]c4ccccc34)C2c2ccc(C)cc2)c1OCC` (stereo not drawn), the survival was 83% (inactive). In the case of `CCOC(=O)c1c(C)[nH]c(C)c1S(=O)(=O)N1CCC(C(=O)NCc2ccccc2)CC1`, the survival was 55% (inactive). With `O=C(c1ccco1)n1nc(-c2ccccc2)nc1NCc1ccc(F)cc1` the survival was 73% (inactive). `COc1ccc(CNC(=O)c2ccc(-c3nc(CSc4ccccc4)c(C)o3)cc2)c(OC)c1` was tested, and the survival was 100% (inactive). With `COc1cc(OC)cc(C(=O)Nc2ccc(S(=O)(=O)N3CCCCC3c3cccnc3)cc2)c1` (stereo not drawn) the survival was 71% (inactive). For `COC(=O)c1sccc1S(=O)(=O)N(CC(=O)Nc1ccc(C)c(F)c1)c1ccc(C)c(C)c1`, the survival was -1% (active). For `COc1ccc(OC)c(CNS(=O)(=O)c2c(C(=O)N3CCCCCC3)c(C)n(C)c2C)c1`, the survival was 135% (inactive). For `Cc1ccc(C(=O)Nc2ccccc2C(=O)OCc2cc(=O)n3nc(C4CC4)sc3n2)cc1`, the survival was 87% (inactive). In the case of `COCCn1c(=S)[nH]c2ccccc2c1=O`, the survival was 105% (inactive). `CCCCCC(=O)N1c2ccccc2C(C)(c2ccccc2)CC1(C)C` (stereo not drawn) was tested, and the survival was -2% (active). `CCOc1ccccc1CNC(=O)CN1C(=O)c2cccnc2Oc2ccc(C)cc21` was tested, and the survival was 136% (inactive). `Cc1csc2nc(COC(=O)c3ccccc3NC(=O)c3ccc(F)cc3)cc(=O)n12` was tested, and the survival was 14% (active). In the case of `COc1cc(C(=O)Nc2ccc3nc(SCc4ccccc4)sc3c2)cc(OC)c1OC`, the survival was 86% (inactive). `Cc1cc(C)cc(NC(=O)CN2C(=O)CSc3ccc(S(=O)(=O)N4CCCC4)cc32)c1` was tested, and the survival was 88% (inactive).
